Results as given in PubChem BioAssay (Tox21).
“And” between values parts separate entries of the source, which are not always exact repeats. Equal values may be shown once. Unmarked numbers belong to inactive results. Records with an inconclusive call do not appear. Entries that show only a call come without a potency. The source made the active and inactive calls. Unless noted, the call rests on the fitted dose curve; in most records, active means well fitted curve in the direction sought with a large enough effect in the repeat runs; inconclusive means weak or mixed curves; inactive means no such curve, though single readings can be large; an effect the other way counts as inactive or inconclusive.

Key:
[1] = A CellTox Green Cytotoxicity Assay to monitor cytotoxicity in HepG2 cells - 8 hour (AID 1224890); further: nearly all actives have a fitted effect of over 45% in size
In short: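 Fluorescent DNA-binding dye, 600 HepG2 cells/well, 5 h preincubation then compound in DMSO; same plates read at 0–40 h, 37 C.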

[2] = qHTS assay to identify small molecule antagonists of the androgen receptor (AR) signaling pathway using the MDA cell line in the presence of 0.5 nM R1881 - cell viability counter screen (AID 1259242); further: nearly all actives have a fitted effect of over 45% in size
In short: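 Human breast carcinoma MDA-kb2 cells, cultured without CO2, receive compounds alongside 0.5 nM (final) R1881 agonist. After 16 hr at 37C, viability is taken as live-cell protease signal.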

[3] = target: Estrogen receptor (Homo sapiens) (UniProt P03372); assay: qHTS assay to identify small molecule antagonists of the estrogen receptor alpha (ER-alpha) signaling pathway using the BG1 cell line in the presence of 0.1 nM 17-beta-estradiol (AID 1259244); further: nearly all actives have a fitted effect of over 50% in size
In short: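 Seeding of stripped-serum-adapted VM7Luc4E2 cells, 24 h attachment, compound transfer, then 0.1 nM final 17beta-estradiol; after 22 h incubation, ONE-Glo reagent and luminescence reading.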

[4] = qHTS assay to identify small molecule HDAC inhibitors (AID 1259364); further: potency means the concentration at half of the fitted maximal effect;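 further: wild-type HCT-116 cells with endogenous class I/II HDAC activity; nearly all actives have a fitted effect of over 45% in size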
In short: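 After a 2 hr compound incubation (37C, 5% CO2), HCT-116 cells seeded at 1,500/well the day before received HDAC-Glo reagent; signal read as luminescence after 30 min at room temperature.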

[5] = qHTS assay to identify small molecule agonists of the sonic hedgehog signaling (Shh) pathway - cell viability counter screen (AID 1259366); further: nearly all actives have a fitted effect of over 50% in size; further: potency means the concentration at half of the fitted maximal effect
In short: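 After a 4hr attachment at 37C, NIH/3T3 cells bearing an integrated Gli1-driven luciferase reporter were dosed with compounds. Treatment lasted 24hr, with the final hour including CellTiter-Fluor for a fluorescence viability measurement.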

[6] = qHTS assay to identify small molecule antagonists of the sonic hedgehog signaling (Shh) pathway - cell viability counter screen (AID 1259367); further: nearly all actives have a fitted effect of over 55% in size
In short: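 Tox21 library chemicals were tested on a Gli1-Luc NIH/3T3 clone (2,000 cells/well) stimulated by conditioned medium; viability was quantified as fluorescence from CellTiter-Fluor reagent added at 23 hr.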

[7] = qHTS assay to identify small molecule HDAC inhibitors - cell viability counter screen (AID 1259365); further: series mostly up to about 92 µM; nearly all actives have a fitted effect of over 50% in size
In short: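 Following a 2hr exposure of overnight-plated wild-type HCT-116 cells to DMSO-delivered compounds, CellTiter-Glo was added and luminescence recorded after 30min at room temperature.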

[8] = qHTS assay to identify small molecule antagonists of the estrogen receptor alpha (ER-alpha) signaling pathway using the BG1 cell line in the presence of 0.1 nM 17-beta-estradiol - cell viability counter screen (AID 1259241); further: nearly all actives have a fitted effect of over 40% in size
In short: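 Measures cytotoxicity alongside the ER-alpha antagonist readout: VM7Luc4E2 cells, charcoal-stripped serum, 0.1 nM 17beta-estradiol final, 22 hr compound incubation at 37C, CellTiter-Fluor fluorescence.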

[9] = target: Androgen receptor (Homo sapiens) (UniProt P10275); assay: qHTS assay to identify small molecule antagonists of the androgen receptor (AR) signaling pathway using the MDA cell line in the presence of 0.5 nM R1881 (AID 1259243); further: nearly all actives have a fitted effect of over 50% in size
In short: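 Cells: MDA-kb2 (MMTV-luc). Stimulus: 0.5 nM R1881. Time: 16 hr, 37C, no CO2. Detection: ONE-Glo luminescence after 30 min at RT.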

[10] = qHTS assay to identify small molecule phospholipidosis (PLD) inducers (AID 1259344; active means well fitted curve in the direction sought with a large enough effect; an effect the other way counts as inactive or inconclusive; further: potency means the concentration at half of the fitted maximal effect)
In short: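 Image-based: LipidTOX Red pit count/intensity per well and per cell; HepG2, 24 h compound at 37 C, PFA fixation, Hoechst counterstain.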

Chain of Androgen receptor (Homo sapiens) (P10275 whole entry, looked up): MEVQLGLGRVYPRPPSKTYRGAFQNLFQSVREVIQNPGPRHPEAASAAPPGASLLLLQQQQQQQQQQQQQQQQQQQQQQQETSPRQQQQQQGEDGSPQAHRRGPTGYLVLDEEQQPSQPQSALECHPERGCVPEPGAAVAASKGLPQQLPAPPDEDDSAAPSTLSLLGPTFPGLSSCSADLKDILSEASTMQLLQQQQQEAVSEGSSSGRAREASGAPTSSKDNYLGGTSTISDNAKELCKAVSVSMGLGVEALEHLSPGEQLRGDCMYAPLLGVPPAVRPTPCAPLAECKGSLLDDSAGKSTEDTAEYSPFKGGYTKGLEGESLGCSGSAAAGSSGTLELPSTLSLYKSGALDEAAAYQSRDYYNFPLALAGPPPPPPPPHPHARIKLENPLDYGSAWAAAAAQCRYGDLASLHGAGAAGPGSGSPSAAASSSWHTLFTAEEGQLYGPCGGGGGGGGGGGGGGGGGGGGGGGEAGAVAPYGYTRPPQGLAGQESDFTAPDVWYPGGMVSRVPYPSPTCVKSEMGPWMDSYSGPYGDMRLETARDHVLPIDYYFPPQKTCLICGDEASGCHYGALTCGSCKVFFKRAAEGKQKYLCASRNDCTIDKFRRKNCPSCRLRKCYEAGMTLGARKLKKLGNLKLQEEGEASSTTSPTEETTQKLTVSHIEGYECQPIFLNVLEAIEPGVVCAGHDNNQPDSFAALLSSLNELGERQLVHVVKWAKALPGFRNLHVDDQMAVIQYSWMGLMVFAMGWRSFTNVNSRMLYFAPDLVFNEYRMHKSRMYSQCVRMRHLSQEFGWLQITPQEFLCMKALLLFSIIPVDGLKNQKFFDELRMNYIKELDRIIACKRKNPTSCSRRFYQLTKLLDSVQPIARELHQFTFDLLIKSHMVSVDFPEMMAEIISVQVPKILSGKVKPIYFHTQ
Chain of Estrogen receptor (Homo sapiens) (P03372 whole entry, looked up): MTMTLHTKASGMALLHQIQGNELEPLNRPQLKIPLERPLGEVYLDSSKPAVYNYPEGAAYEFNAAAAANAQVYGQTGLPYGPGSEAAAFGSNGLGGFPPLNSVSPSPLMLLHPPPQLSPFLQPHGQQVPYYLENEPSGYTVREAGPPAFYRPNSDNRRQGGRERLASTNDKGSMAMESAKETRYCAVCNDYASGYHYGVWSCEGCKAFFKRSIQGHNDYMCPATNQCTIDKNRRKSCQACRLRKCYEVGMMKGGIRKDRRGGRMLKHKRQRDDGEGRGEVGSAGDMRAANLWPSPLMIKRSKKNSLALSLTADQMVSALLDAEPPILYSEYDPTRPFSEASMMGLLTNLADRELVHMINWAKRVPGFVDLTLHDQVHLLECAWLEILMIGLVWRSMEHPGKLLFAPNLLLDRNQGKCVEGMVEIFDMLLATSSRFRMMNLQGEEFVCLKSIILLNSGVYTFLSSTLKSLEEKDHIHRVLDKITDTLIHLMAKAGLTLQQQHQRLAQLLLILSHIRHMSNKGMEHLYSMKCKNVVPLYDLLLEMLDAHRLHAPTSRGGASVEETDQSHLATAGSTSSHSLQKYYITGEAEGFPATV

SMILES | Potency [1] | outcome [2] | outcome [3] | Potency [4] | Potency [5] | outcome [6] | outcome [7] | outcome [8] | Potency [9] | Potency [10] | PLD induction [10]
O=C1OC(=O)c2cc([N+](=O)[O-])ccc21 | inactive | inactive | inactive | inactive | inactive | inactive | – | – | – | – | –
COC[C@H](c1ccc(C(F)(F)F)cc1)N1CCN(C2(C)CCN(C(=O)c3c(C)ncnc3C)CC2)C[C@H]1C | inactive | inactive | inactive | inactive | inactive | inactive | – | – | – | – | –
Nc1ncnc2c1ncn2Cc1c(F)cccc1Cl | inactive | inactive | inactive | inactive | inactive | inactive | inactive | – | – | – | –
CC(CCO)CCCC(C)(C)O (centres undefined) | inactive | inactive | – | inactive | inactive | inactive | inactive | – | – | – | –
CC1(C)SC(C)(C)SC(C)(C)S1 | – | inactive | inactive | inactive | inactive | inactive | inactive | inactive | inactive | – | –
CCC(=O)Nc1cccc(N)c1 | inactive | inactive | inactive | inactive | inactive | inactive | inactive | – | – | – | –
Cc1c(C)n(CCN(C)C)c2ccc(C(=O)OCCN(C)C)cc12 | inactive | inactive | inactive | inactive | inactive | inactive | inactive | – | – | 11.2 µM (active) | –
CC(=O)OC(C)(C)C | inactive | inactive | inactive | inactive | inactive | inactive | inactive | – | – | – | –
CC12CCC(CC1=O)C2(C)C (centres undefined) | inactive | inactive | inactive | inactive | inactive | inactive | inactive | – | – | – | –
CCN(CC)C(=O)c1ccc(O)c(OC)c1 | inactive | inactive | inactive | inactive | inactive | inactive | – | – | – | inactive | –
CNC(=O)c1c(I)c(NC(=O)CCCCC(=O)Nc2c(I)c(C(=O)O)c(I)c(C(=O)NC)c2I)c(I)c(C(=O)O)c1I | inactive | inactive | inactive | inactive | – | inactive | inactive | – | – | – | –
NC(=O)c1ncn([C@@H]2O[C@H](CO)[C@@H](O)[C@H]2O)c1O | – | inactive | inactive | inactive | inactive | inactive | inactive | inactive | – | inactive | –
COC(=O)C1=C(C)NC(C)=C(C(=O)OCC(C)=O)C1c1ccccc1[N+](=O)[O-] (centres undefined) | – | inactive | inactive | inactive | – | – | inactive | inactive | – | inactive | –
CCCOc1ccccc1-c1nc2n[nH]nc2c(=O)[nH]1 | – | inactive | inactive | inactive | inactive | inactive | inactive | inactive | – | inactive | –
CCCCCC[C@@H](CCC)C(=O)O | inactive | inactive | inactive | inactive | inactive | inactive | inactive | – | – | inactive | –
CC1=CCC2C(C1)C2(C)C (centres undefined) | – | inactive | inactive | inactive | inactive | inactive | inactive | inactive | inactive | – | –
Nc1cc(C(Cl)=C(Cl)Cl)c(S(N)(=O)=O)cc1S(N)(=O)=O | – | inactive | inactive | inactive | inactive | inactive | inactive | inactive | – | inactive | –
C=C[Si](OC)(OC)OC | – | inactive | inactive | inactive | inactive | inactive | inactive | inactive | – | – | –
CC(C=O)Cc1ccc(C(C)C)cc1 (centres undefined) | – | inactive | – | inactive | inactive | inactive | inactive | – | – | – | –
C=C(C)C(=O)NCCC[N+](C)(C)C | – | inactive | inactive | inactive | inactive | inactive | inactive | inactive | – | – | –
CCCCCCCCC=O | – | inactive | – | inactive | inactive | inactive | – | inactive | – | – | –
OCCN1C[C@H](O)[C@@H](O)[C@H](O)[C@H]1CO | – | inactive | inactive | inactive | inactive | inactive | inactive | – | inactive | inactive | –
CC(C)[C@H](N)C(=O)OCCOCn1cnc2c(=O)[nH]c(N)nc21 | – | inactive | inactive | inactive | inactive | inactive | – | inactive | – | inactive | –
COc1cc(C(=O)N2CCOCC2)cc(OC)c1OC | – | inactive | – | inactive | inactive | inactive | inactive | inactive | – | inactive | –
C=CCSCC1Nc2cc(Cl)c(S(N)(=O)=O)cc2S(=O)(=O)N1 (centres undefined) | – | inactive | – | inactive | – | inactive | – | inactive | – | inactive | –
C=C(C)C(=O)NCCCN(C)C | – | inactive | – | inactive | – | inactive | inactive | inactive | – | – | –
Nc1cc(N)cc(C(=O)O)c1 | – | inactive | inactive | inactive | inactive | inactive | inactive | inactive | – | – | –

SMILES | Potency [1] | outcome [2] | outcome [3] | Potency [4] | Potency [5] | outcome [6] | outcome [7] | outcome [8] | Potency [9] | Potency [10] | PLD induction [10]
Nc1nc2c(ncn2CCC(CO)CO)c(=O)[nH]1 | – | inactive | inactive | inactive | inactive | inactive | inactive | inactive | – | inactive | –
Cc1nccn1CC1CCc2c(c3ccccc3n2C)C1=O (centres undefined) | – | inactive | inactive | inactive | inactive | inactive | – | inactive | – | – | -0.746% [at 7.66 µM] and -2.67% [at 3.15 µM]
CC(C)COC(=O)c1ccccc1O | – | inactive | inactive | inactive | inactive | inactive | inactive | inactive | – | – | –
CCO[Si](C)(OCC)OCC | – | inactive | inactive | inactive | inactive | inactive | inactive | inactive | – | – | –
COc1ccc(N=[N+]([O-])c2ccc(OC)cc2)cc1 | – | inactive | inactive | 1.08 µM (active) | inactive | inactive | inactive | inactive | – | – | –
COc1cccc(OC)c1 | – | inactive | – | inactive | inactive | inactive | inactive | inactive | – | – | –
O=C(O)C(O)[C@H](O)[C@@H](O)[C@H](O)[C@H](O)CO (some centres undefined) | – | inactive | inactive | inactive | inactive | inactive | inactive | inactive | – | – | –
CCCCCCCCN(C)CCCCCCCC | – | inactive | inactive | inactive | inactive | inactive | – | – | inactive | – | –
CN(C)C(=O)C(CCN1CCC(O)(c2ccc(Cl)cc2)CC1)(c1ccccc1)c1ccccc1 | – | – | – | inactive | 16.8 µM (active) | – | inactive | – | – | – | –
Cc1onc(-c2ccccc2)c1-c1ccc(S(N)(=O)=O)cc1 | – | inactive | – | inactive | – | inactive | inactive | inactive | – | inactive | –
NC(=O)c1ncn([C@@H]2O[C@H](CO)[C@@H](O)[C@H]2O)c1N | – | inactive | inactive | inactive | inactive | inactive | inactive | inactive | – | inactive | –
C[C@H]1O[C@@H](n2cc(F)c(=O)[nH]c2=O)[C@H](O)[C@@H]1O | – | inactive | – | inactive | inactive | inactive | inactive | inactive | – | inactive | –
CC(C)(C)N(CCO)CCO | – | inactive | inactive | inactive | inactive | inactive | inactive | inactive | – | – | –
CCCc1ccccc1O | – | inactive | – | inactive | inactive | inactive | inactive | – | – | – | –
CCCCc1ccc(N)cc1 | – | inactive | inactive | inactive | inactive | inactive | inactive | inactive | – | – | –
CC(C)(C)OC(=O)N1C[C@@H](F)C[C@H]1C(=O)O | – | inactive | inactive | inactive | inactive | inactive | inactive | inactive | – | – | –
NC(=O)c1c(Cl)cccc1Cl | – | inactive | inactive | inactive | inactive | inactive | inactive | inactive | – | – | –
CCN1CCCC(OC(=O)C(c2ccccc2)c2ccccc2)C1 (centres undefined) | – | inactive | inactive | inactive | inactive | inactive | inactive | inactive | – | inactive | –
CC(C)CCOC(=O)CC(C)C | – | inactive | inactive | inactive | – | inactive | – | inactive | – | – | –
c1cc(CN2CCCCC2)cc(OCCCNc2nc3ccccc3s2)c1 | – | – | – | inactive | – | – | inactive | inactive | – | inactive | –
O=C(O)c1ccccc1S | – | inactive | inactive | inactive | inactive | inactive | inactive | – | – | inactive | –
COc1nc(C)nc(N)n1 | – | inactive | inactive | inactive | inactive | inactive | inactive | inactive | – | – | –
NCCNC(=O)c1ccc(Cl)cn1 | – | inactive | inactive | inactive | – | inactive | inactive | inactive | – | inactive | –
Nc1nc(F)nc2c1ncn2[C@@H]1O[C@H](CO)[C@@H](O)[C@@H]1O | – | inactive | inactive | inactive | inactive | inactive | inactive | inactive | – | inactive | –
CCCCCCCCCCC1CO1 (centres undefined) | – | inactive | – | inactive | inactive | inactive | inactive | inactive | – | – | –
COC(C(=O)O)c1ccccc1 (centres undefined) | – | inactive | – | inactive | inactive | inactive | – | – | – | – | –
CCCCCCCCCCCCCCCCCCOCC(O)CO (centres undefined) | – | inactive | inactive | inactive | inactive | inactive | – | inactive | – | inactive | –
